# Results as given in the supplement of paper PMC10646978.
# ± gives the standard deviation.
# What was measured:
# Details in all cases: modulator concentration 10 µM
# [1] = system: RAW-Dual (murine macrophage reporter line); test: NF-kB reporter (SEAP) activity fold change vs agonist alone; higher = enhanced NF-kB activity
# In short: (§1)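 RAW-Dual murine macrophage reporter cells were plated at 50 000 per well in 384-well plates, pin-transferred compound to 10 μM final, and pre-incubated for 1 hour at 37 °C before a PRR agonist was added and the cells incubated overnight. NF-κB activity was read from supernatant SEAP with QUANTI-Blue at 620 nm absorbance, and IRF activity from Lucia luciferase with QUANTI-Luc by luminescence. Each signal was expressed as fold change by dividing by the mean agonist-only control on the same plate. Two replicate plates were averaged, with errors obtained by propagation.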
# [2] = system: RAW-Dual (murine macrophage reporter line); test: IRF reporter (Lucia luciferase) activity fold change vs agonist alone; higher = enhanced IRF activity
# In short: as §1
# [3] = system: RAW-Dual (murine macrophage reporter line); test: viability score (confluency relative to resting cells, overnight) (fraction); higher = more viable, active = viable (0.7 or more)
# In short: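 Overnight exposure to 10 μM final compound was carried out on RAW-Dual macrophages in 384-well plates. IncuCyte software generated two confluency masks over all wells imaged with IncuCyte. The viability score gives confluency in relation to resting cells. A compound met the cutoff if each mask exceeded 70% of resting cells.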
# [4] = agonist: CpG ODN 1826 0.5 ug/mL
SMILES,"NF-kB reporter [1, 4]",NF-kB reporter ([1]; agonist: LPS 0.1 ug/mL),NF-kB reporter ([1]; agonist: MPLA […]),IRF reporter ([2]; agonist: 3'3'-cGAMP 10 ug/mL),IRF reporter ([2]; agonist: LPS 0.1 ug/mL),IRF reporter ([2]; agonist: MPLA […]),viability score [3]
CN(C)CCN(Cc1ccccc1)c1ccccn1.Cl,0.731 ± 0.19,0.911 ± 0.052,0.927 ± 0.064,0.811 ± 0.074,0.954 ± 0.22,0.854 ± 0.081,1.01 (active)
Fc1ccc(Nc2nc(NN=Cc3ccccc3F)nc(N3CCCCC3)n2)cc1,1.41 ± 0.13,0.987 ± 0.12,1.02 ± 0.096,1.16 ± 0.081,1.26 ± 0.18,1.74 ± 0.28,1.01 (active)
O=c1cc2c(nn1CC1CCN(CC3(O)CCOCC3)CC1)CCCC2,1.08 ± 0.1,0.988 ± 0.099,0.918 ± 0.066,1.08 ± 0.063,1.21 ± 0.075,1.04 ± 0.17,1.01 (active)
COc1ccc(C(=O)C=Cc2cc(OC)c(OC)c(OC)c2)c(O)c1,1.63 ± 0.13,0.199 ± 0.018,0.273 ± 0.026,0.148 ± 0.014,0.0569 ± 0.019,0.0398 ± 0.015,0.794 (active)
OCC(O)CN1CCN(c2ccccc2)CC1 (stereo not given),1.06 ± 0.091,1.03 ± 0.12,1.02 ± 0.039,1.03 ± 0.064,0.991 ± 0.11,0.982 ± 0.17,0.996 (active)
COC(=O)C1=C(C)NC(C)=C(C(=O)OC(C)(C)CN(C)CCC(c2ccccc2)c2ccccc2)C1c1cccc([N+](=O)[O-])c1.Cl (stereo not given),0.167 ± 0.023,0.807 ± 0.17,1.98 ± 1,0.132 ± 0.0065,1.69 ± 0.37,2.85 ± 0.23,0.96 (active)
CCS(=O)(=O)N1CC(CC#N)(n2cc(-c3ncnc4[nH]ccc34)cn2)C1,0.943 ± 0.099,1.13 ± 0.091,2.88 ± 0.17,0.189 ± 0.016,0.338 ± 0.035,0.517 ± 0.07,0.506 (inactive)
COc1cc(OC)cc(C(=O)N2CCN(c3ccc(Nc4cccc(C)n4)nn3)CC2)c1,0.54 ± 0.042,0.981 ± 0.081,1.01 ± 0.029,0.904 ± 0.039,0.951 ± 0.096,1.12 ± 0.2,0.996 (active)
CCCCCCOc1ccc(N2C(=O)CC(N3CCN(Cc4ccc5c(c4)OCO5)CC3)C2=O)cc1 (stereo not given),0.919 ± 0.073,1.07 ± 0.075,0.9 ± 0.055,0.929 ± 0.032,1.38 ± 0.17,1.32 ± 0.12,0.991 (active)
COc1ccc(-c2csc(NC(=O)C3CC3)n2)cc1,1.1 ± 0.064,0.958 ± 0.078,1.05 ± 0.032,0.876 ± 0.032,1.05 ± 0.08,1.13 ± 0.26,0.988 (active)
CCCCCCCCCCCCCCCCOc1nc2ccc(C)cc2c(=O)o1,1.1 ± 0.32,1.09 ± 0.057,0.961 ± 0.13,0.921 ± 0.034,1.27 ± 0.15,1.08 ± 0.23,1 (active)
CC(C(=O)O)c1ccc2c(c1)CC(=O)c1ccccc1S2 (stereo not given),1.19 ± 0.18,1.19 ± 0.43,0.977 ± 0.06,1.03 ± 0.032,1.26 ± 0.42,1.22 ± 0.13,0.988 (active)
O=C(Nc1cc2c(cc1Cl)OCCO2)c1cc(Cl)ccc1O,0.882 ± 0.068,0.902 ± 0.077,0.969 ± 0.092,1.08 ± 0.034,1.26 ± 0.16,1.45 ± 0.23,1.01 (active)
CC1(C)OC(=O)NC1=O [Prestw-829],1 ± 0.076,1.07 ± 0.065,0.958 ± 0.024,0.93 ± 0.051,0.958 ± 0.13,1.01 ± 0.12,0.998 (active)
Cc1ccc(CC(=O)N2CCNC(=O)C2(C)C)cc1C,1.08 ± 0.11,1.07 ± 0.1,0.989 ± 0.031,0.865 ± 0.042,0.941 ± 0.044,0.87 ± 0.085,0.999 (active)
O=C1CCCC2=C1C(c1ccc(C(F)(F)F)cc1)Nc1ccc(C(=O)c3ccccc3)cc1N2 (stereo not given),0.885 ± 0.08,1.19 ± 0.068,0.759 ± 0.045,1.55 ± 0.091,1.36 ± 0.14,1.04 ± 0.12,0.942 (active)
CCN(CC)C(=O)C(=Cc1ccc(Br)cc1)NC(=O)c1ccccc1OC,1.06 ± 0.084,1.09 ± 0.11,1.09 ± 0.075,1.14 ± 0.028,1.61 ± 0.25,1.28 ± 0.12,1.01 (active)
Cc1nnc(NC(=O)c2cccc([N+](=O)[O-])c2)s1,1.03 ± 0.084,0.97 ± 0.093,0.999 ± 0.038,1.05 ± 0.25,1.06 ± 0.049,1.09 ± 0.15,1 (active)

SMILES,"NF-kB reporter [1, 4]",NF-kB reporter ([1]; agonist: LPS 0.1 ug/mL),NF-kB reporter ([1]; agonist: MPLA […]),IRF reporter ([2]; agonist: 3'3'-cGAMP 10 ug/mL),IRF reporter ([2]; agonist: LPS 0.1 ug/mL),IRF reporter ([2]; agonist: MPLA […]),viability score [3]
CCn1nc(C)c(S(=O)(=O)N2CC3CC2CS3)c1C (stereo not given),0.892 ± 0.039,0.936 ± 0.075,0.959 ± 0.051,1.04 ± 0.055,1.17 ± 0.23,1.29 ± 0.41,0.988 (active)
COc1ccc(C(=O)Nc2ccc(Br)c(C)c2)cc1,1.03 ± 0.089,1.1 ± 0.088,1.1 ± 0.038,0.767 ± 0.029,1.01 ± 0.098,1.2 ± 0.14,1 (active)
CC1=NN(C(=O)c2cccnc2)C(O)(c2ccccc2)C1 (stereo not given),0.893 ± 0.071,0.969 ± 0.1,0.949 ± 0.041,0.951 ± 0.09,1.05 ± 0.13,1.1 ± 0.2,0.994 (active)
CC1(C)CCC2(C(=O)O)CCC3(C)C(=CCC4C5(C)CCC(O)C(C)(C)C5CCC43C)C2C1 (stereo not given),1.18 ± 0.28,1.12 ± 0.088,0.942 ± 0.095,0.878 ± 0.03,1.3 ± 0.18,1.24 ± 0.18,0.999 (active)
COc1ccc(C=C(NC(=O)c2ccccc2)C(=O)NCCC(=O)OCc2ccccc2)cc1,0.996 ± 0.082,1.04 ± 0.096,0.875 ± 0.073,0.841 ± 0.024,1.4 ± 0.14,1.11 ± 0.22,1.01 (active)
Br.O=S(=O)(c1ccc(-c2csc(Nc3ccc(F)cc3)n2)cc1)N1CCOCC1,0.769 ± 0.068,0.989 ± 0.075,2.17 ± 0.15,0.768 ± 0.096,0.948 ± 0.054,1.55 ± 0.1,0.997 (active)
CCCOc1ccc(C=C2SC(N3CCN(c4ccccc4C)CC3)=NC2=O)cc1,1.06 ± 0.079,0.989 ± 0.078,0.975 ± 0.061,0.954 ± 0.049,0.988 ± 0.051,0.968 ± 0.14,1 (active)
COc1ccc(CNCc2cccc3ccccc23)cc1,0.715 ± 0.12,1.06 ± 0.1,1.15 ± 0.11,0.877 ± 0.035,0.945 ± 0.1,1.31 ± 0.14,0.967 (active)
CC(NC(=O)C(=O)Nc1ccc(F)cc1)c1ccccc1 (stereo not given),0.972 ± 0.074,0.984 ± 0.18,0.939 ± 0.097,0.987 ± 0.069,1.22 ± 0.21,1.28 ± 0.2,0.994 (active)
CN(C)CCC=C1c2ccccc2C=Cc2ccccc21.Cl,0.43 ± 0.079,1.25 ± 0.15,1.13 ± 0.069,0.406 ± 0.019,1.61 ± 0.14,1.18 ± 0.13,0.918 (active)
Cc1ccc(C(=O)NC(=Cc2cccc3ccccc23)C(=O)N2CCCC2)cc1,0.957 ± 0.075,1.03 ± 0.067,0.974 ± 0.086,0.966 ± 0.042,1.31 ± 0.23,1.15 ± 0.22,1.01 (active)
O=C(OC1Cc2c(O)cc(O)cc2OC1c1cc(O)c(O)c(O)c1)c1cc(O)c(O)c(O)c1 (stereo not given),0.321 ± 0.094,1.04 ± 0.083,1.02 ± 0.092,0.822 ± 0.029,1.13 ± 0.22,1.06 ± 0.1,1.01 (active)
Cc1ncsc1C(=O)N1CC(OCC(F)(F)F)C1,0.974 ± 0.11,0.996 ± 0.08,1.01 ± 0.095,1.08 ± 0.11,1.01 ± 0.09,0.999 ± 0.25,1 (active)
CCC(=O)N1c2ccccc2NC2=C(C(=O)CC(c3ccccc3Cl)C2)C1c1ccc(C)cc1 (stereo not given),1.02 ± 0.17,0.983 ± 0.079,0.961 ± 0.15,0.837 ± 0.022,1.2 ± 0.17,1.23 ± 0.36,1.01 (active)
COC(CNC(=O)CSc1ccc(F)cc1)c1ccc(C)s1 (stereo not given),1.07 ± 0.33,1.1 ± 0.067,1.05 ± 0.067,0.898 ± 0.03,1.06 ± 0.16,1.11 ± 0.1,0.985 (active)
O=C(O)C=Cc1ccc2c(c1)OCCO2,1 ± 0.077,0.902 ± 0.075,1.14 ± 0.12,1.07 ± 0.059,1.35 ± 0.2,1.47 ± 0.33,1.02 (active)
COc1c(O)cc(O)cc1O,1.03 ± 0.095,1.08 ± 0.057,1.1 ± 0.047,1.07 ± 0.069,0.985 ± 0.078,1.02 ± 0.17,0.996 (active)
